PubChem BioAssay (NCI)
The panel holds about 83,000 compounds, 20% with a hit somewhere; the sample as a whole holds those more often.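 Method: cells in 96-well plates; compound added at one concentration; 48 h incubation; percent growth measured; values under 10 scored active.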 A number with no mark means an inactive call. Activity calls are given as the source filed them.

Key:
Assay in all cases: NCI-60 one-dose screen, 48 h (100 = growth as untreated, 0 = no growth, -100 = all killed)
Conditions in all cases: 10 µM
SR leukemia = system: SR leukemia
RPMI-8226 leukemia = system: RPMI-8226 leukemia
OVCAR-8 ovarian = system: OVCAR-8 ovarian
OVCAR-5 ovarian = system: OVCAR-5 ovarian
SK-OV-3 ovarian = system: SK-OV-3 ovarian
OVCAR-3 ovarian = system: OVCAR-3 ovarian
HS 578T breast = system: HS 578T breast
NCI/ADR-RES ovarian = system: NCI/ADR-RES ovarian
T-47D breast = system: T-47D breast
MDA-MB-435 melanoma = system: MDA-MB-435 melanoma
SW-620 colon = system: SW-620 colon
MCF7 breast = system: MCF7 breast
HCT-116 colon = system: HCT-116 colon
HCC-2998 colon = system: HCC-2998 colon
KM12 colon = system: KM12 colon
IGROV1 ovarian = system: IGROV1 ovarian
BT-549 breast = system: BT-549 breast
OVCAR-4 ovarian = system: OVCAR-4 ovarian

| Structure (SMILES) | growth (SR leukemia) | growth (RPMI-8226 leukemia) | growth (OVCAR-8 ovarian) | growth (OVCAR-5 ovarian) [%] | growth (SK-OV-3 ovarian) | growth (OVCAR-3 ovarian) | growth (HS 578T breast) | growth (NCI/ADR-RES ovarian) | growth (T-47D breast) | growth (MDA-MB-435 melanoma) | growth (SW-620 colon) | growth (MCF7 breast) | growth (HCT-116 colon) | growth (HCC-2998 colon) | growth (KM12 colon) | growth (IGROV1 ovarian) | growth (BT-549 breast) | growth (OVCAR-4 ovarian) |
| --- | --- | --- | --- | --- | --- | --- | --- | --- | --- | --- | --- | --- | --- | --- | --- | --- | --- | --- |
| O=C(CCCCC(=O)Oc1c(Cl)cc(Cl)cc1[N+](=O)[O-])Oc1c(Cl)cc(Cl)cc1[N+](=O)[O-] | 85.4% | 92.9% | 106% | 109 | 103% | 105% | 105% | 102% | 102% | 103% | 112% | 86.3% | 101% | 103% | 99.7% |  |  |  |
| CC(=O)N[C@H](C(=O)N[C@@H](CCCNC(=N)N)C(=O)N[C@@H](CCCCN)C(=O)N[C@@H](CCCNC(=N)N)C(=O)NC(C(=O)N[C@@H](CC(C)C)C(=O)N[C@@H](CCCNC(=N)N)C(=O)N[C@@]1(C)CCC/C=C\CCC[C@@](C)(C(=O)N[C@@H](CCCNC(=N)N)C(=O)N[C@@H](CCC(=O)O)C(=O)N[C@@H](CC(C)C)C(=O)N[C@H](C(=O)N[C@@H](CCC(=O)O)C(N)=O)C(C)C)NC(=O)[C@H](CCC(N)=O)NC(=O)[C@H](CC(C)C)NC(=O)[C@H](CC(C)C)NC1=O)[C@@H](C)O)C(C)C (some centres not stated) | 14% | -11% (active) | 9.08% (active) | 25.5 | 53.3% | 16.8% | -53.9% (active) | 17.3% | -53.4% (active) | -12.1% (active) | 22.4% | -79.8% (active) | 18.9% | 51.3% | -40.8% (active) | 60.3% | -79.7% (active) |  |
| CO[C@H]1CC(O[C@@H]2/C(C)=C/C[C@@H]3C[C@@H](C[C@]4(C=C[C@H](C)[C@@H](C5CCCCC5)O4)O3)OC(=O)[C@@H]3C=C(C)[C@@H](O)[C@H]4OC/C(=C\C=C\[C@@H]2C)[C@]43O)O[C@@H](C)C1O[C@H]1C[C@H](OC)[C@@H](O)[C@H](C)O1 (some centres not stated) | -52.8% (active) | -25.1% (active) | -25.9% (active) |  | -84.1% (active) | -96.9% (active) | -40.4% (active) | -65.1% (active) | -51.2% (active) | -97.1% (active) | -92.7% (active) | -24.1% (active) | -98.1% (active) | -92.3% (active) | -88.6% (active) | -54.7% (active) | -68.9% (active) | -46.8% (active) |
| COc1ccc(N=Nc2cc(OC)c(OC)c(OC)c2)cc1 | 58.2% | 72.8% | 87.2% |  | 77.6% | 87.7% | 79.3% | 91.2% | 58.8% | 67.6% | 79.8% | 63.6% | 80.5% | 81.4% | 81.7% | 62.7% | 89.7% | 100% |
| Cc1ccc2nc(Cl)c(-c3nc4ccccc4o3)cc2c1 | 88.6% | 97.8% | 99.4% |  | 104% | 98.3% | 98.6% | 89.4% | 83.9% | 99.8% | 103% | 92.4% |  | 87.8% | 89.5% | 79.2% | 88.5% | 99.3% |
| Clc1ccc(/C=C2\CCCC3C2=Nc2ccccc2NC3c2ccc(Cl)cc2)cc1 (configuration not stated) | 21.5% | -16% (active) | 65.8% |  | 70.9% | 67% | 102% | 99.4% | 104% | 11.9% | 41.5% | 35.8% | -87% (active) |  | 17.3% | 83.1% | 83% | 79.5% |
| COc1ccc([C@H]2[C@H](C(=O)Nc3cccnc3)c3ccccc3C(=O)N2c2ccccc2)cc1 | 46.3% |  | 96.1% | 114 | 96.4% | 100% | 71% | 97% | 74% | 99.1% | 91.4% | 95.7% | 49.4% | 100% | 60.7% | 81.4% | 90.5% | 98.2% |
| CS(=O)(=O)c1nccc(-c2c(-c3cccc(O)c3)nc3sccn23)n1 | 72.4% | 91.5% | 94.9% |  | 95.6% | 97% | 93% | 101% | 99% | 84.6% | 106% | 86.3% | 91% | 114% | 96.6% | 117% | 113% | 78.2% |
| CC(=O)Nc1ccc(S(=O)(=O)N/N=C(\C)c2ccc(C)cc2C)cc1 | 113% | 104% | 98.5% |  | 98.5% | 111% | 134% | 112% | 106% |  | 101% | 88.2% | 102% | 101% | 110% |  | 111% | 102% |
